MRP-1 activ: activators of MRP-1; H69AR cells + doxorubicin, viability rescue, CellTiter-Glo; viability increase, % at 10 µM; actives 0.61% (n = 140,000); AID 799;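 active = viability gain under doxorubicin at or above a set limit, the compound median plus 3 SD, cut at about 4.7% in these data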;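 also: MRP-1 overexpressing cells given doxorubicin 25 µM after compound pretreatment; 18-22 h compound pretreatment then 72 h with doxorubicin before readout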
Phagocyt inh: macrophage phagocytosis inhibition. actives 0.07% (n = 110,000). J774A.1 macrophage IgG-bead phagocytosis, imaging. inhibition, % at 5 µM;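 active = inhibition above the mean of the plate negative controls plus 5 SD, cut at about 13% in these data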;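 also: phagocytic index as fraction of beads internalized from green versus red external bead signal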
Mac1 fbg enh: CD11b/CD18-fibrinogen binding enhancement; P05107+P11215; K562 CD11b/CD18 adhesion to fibrinogen, ATPlite luminescence; activation, % at 10 µM; actives 0.07% (n = 93,000); AID 1499;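 active = 10 µM primary screen giving 50% or more activity, confirmed by 40% or more on retest at that dose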
Target sequence (P05107 whole entry, looked up, other chains not shown): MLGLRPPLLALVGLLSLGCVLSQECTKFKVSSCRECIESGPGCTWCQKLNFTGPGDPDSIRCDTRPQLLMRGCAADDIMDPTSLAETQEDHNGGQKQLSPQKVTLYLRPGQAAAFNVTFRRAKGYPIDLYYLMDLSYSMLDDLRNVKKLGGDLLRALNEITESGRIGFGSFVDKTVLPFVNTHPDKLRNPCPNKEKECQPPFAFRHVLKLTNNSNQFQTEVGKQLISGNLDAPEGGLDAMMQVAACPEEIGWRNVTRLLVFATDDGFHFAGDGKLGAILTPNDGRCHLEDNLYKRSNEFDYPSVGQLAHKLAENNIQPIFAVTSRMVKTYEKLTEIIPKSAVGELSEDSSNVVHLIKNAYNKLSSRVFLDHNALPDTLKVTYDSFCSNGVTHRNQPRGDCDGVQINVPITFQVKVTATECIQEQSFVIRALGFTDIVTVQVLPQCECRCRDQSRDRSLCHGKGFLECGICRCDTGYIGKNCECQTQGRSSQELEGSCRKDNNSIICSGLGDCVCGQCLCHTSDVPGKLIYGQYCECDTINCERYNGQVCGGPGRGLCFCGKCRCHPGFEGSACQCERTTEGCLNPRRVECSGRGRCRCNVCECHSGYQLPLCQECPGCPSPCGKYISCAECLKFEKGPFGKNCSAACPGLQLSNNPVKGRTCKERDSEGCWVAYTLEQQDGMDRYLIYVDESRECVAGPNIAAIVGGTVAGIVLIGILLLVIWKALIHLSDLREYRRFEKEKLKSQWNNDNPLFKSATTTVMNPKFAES
MRP resist rev: compounds reversing MRP-mediated drug resistance; differential viability (reversal), % at 10 µM; actives 0.04% (n = 85,000); H69AR cells + 2 uM doxorubicin, CellTiter-Glo, 72 h;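 active = viability drop by adding the cancer drug above about 55%, with treated viability meeting a 40% cutoff, limit read from the data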;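 also: larger differential means the compound sensitizes cells more to doxorubicin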
SDO1 yeast rescue: restores growth of sdo1-depleted yeast; S. cerevisiae sdo1-depleted JHY4D growth rescue, OD600 30 h; hits give high values; pdr5 snq2 efflux-pump mutant strain; z-score at 10 µM; actives 0.21% (n = 140,000); AID 817;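 active = z-score above 3 at both the 24 hr and the 30 hr optical density reads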
Mac1 fbg inh: inhibitors of human CD11b/CD18 binding to fibrinogen. P05107+P11215. K562 CD11b/CD18 adhesion to fibrinogen, ATPlite luminescence; Mn2+ added to activate the integrin. inhibition, % at 10 µM. actives 0.54% (n = 93,000). AID 1497;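 active = primary inhibition of 50% or more at 10 µM, then 40% or more on retest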
A number is an active result; n = inactive; x = no result shown; [ ] = dose if it differs, or a comment. A selection: hits, their analogues and other compounds. The true share with any hit is near 1.3%.

SMILES	MRP-1 activ	Phagocyt inh	Mac1 fbg enh	MRP resist rev	SDO1 yeast rescue	Mac1 fbg inh
CC(C)(C)c1cc(C(c2cccnc2)N2CCN(CCO)CC2)cc(C(C)(C)C)c1O (configuration not stated)	n	n	n	n	n	52.3
CC(C)Cc1nc2oc3c(N4CCN(C)CC4)ncnc3c2c2c1CCCC2	n	n	n	n	n	n
CC(C)CC(=O)Nc1ccccc1-c1nnn(CC(=O)N2CCc3ccccc3C2)n1	n	x	x	n	n	x
CC(SC1=NCCS1)C(=O)Nc1nnc(-c2ccc(Br)cc2)s1 (configuration not stated)	5.8	n	n	n	n	n
C=C(Cl)COc1ccc2c(CCCC)cc(=O)oc2c1	6.2	n	n	n	n	n
Cc1cccc(C(=O)NNC(=O)CN2C(=O)c3ccccc3C2=O)c1	4.8	n	n	x	n	n
O=C(N/N=C/c1ccccn1)c1cc(-c2ccc3ccccc3c2)n[nH]1	7.5	n	n	x	n	n
Cc1ccc(CSCc2nnc(SCC(=O)N3CCN(c4ccccc4)CC3)n2C)cc1	5.0	n	n	x	n	n
CCCCCC(=O)N/N=C/c1cc(Br)c(O)c(OC)c1	n	n	x	x	n	x
Cc1oc(-c2ccc(Cl)cc2)nc1CN1CCCC(C(=O)NCc2ccccn2)C1 (configuration not stated)	n	n	n	n	n	n
N/C(CC(=O)Nc1ccc(F)cc1)=N\O	n	n	n	x	n	n
Cc1ccc(C(C)C)cc1OCCOCCN1CCCC1	n	n	n	n	n	n
CC(C(=O)NCc1cccnc1)N1C(=O)c2ccccc2C1=O (configuration not stated)	n	x	x	n	n	x
N#CC1=C(N)NC(SCC(=O)c2ccc(Br)cc2)=C(C#N)C12CCCCC2	n	n	x	x	n	x
CCc1nccn1C(=O)c1cnn2c(C(F)F)cc(-c3ccccc3)nc12	n	n	n	x	n	n
O=C(N/C(=C/c1cccnc1)C(=O)N1CCOCC1)c1ccco1	n	n	x	x	n	x
Cc1ccc(N/N=C(\C#N)C(N)=S)c(C)c1	8.2	n	x	x	n	x
Cc1ccc(-c2cc(C(F)F)n3ncc(C(=O)Nc4c(C)nn(Cc5c(Cl)cccc5Cl)c4C)c3n2)cc1	n	n	116.1	x	n	n
CN(C)c1ccc(N/C=C/C(=O)c2ccco2)cc1	n	178.6	n	n	n	n
Cc1nnc(SCCn2c(N(C)Cc3ccccc3)nc3c2c(=O)n(C)c(=O)n3C)s1	x	x	x	n	x	x
COc1ccc(NC(=O)C2C(=O)NC3(C)CC2c2ccccc2O3)cc1 (configuration not stated)	4.9	n	n	n	n	n
O=C(NCCCN1CCCC1=O)c1ccc(Cl)c(NS(=O)(=O)c2ccc(F)cc2)c1	n	n	n	n	n	n
O=C(COC(=O)[C@@H]1CC(O)CN1S(=O)(=O)c1ccc([N+](=O)[O-])cc1)NC12CC3CC(CC(C3)C1)C2 (some centres not stated)	n	n	n	x	n	n
CS(=O)(=O)Nc1nnc(SCC(=O)N(c2ccccc2)c2ccccc2)s1	n	n	x	x	n	x
C/C(=N\NC(=O)c1ccccc1)c1ccc(NC(=O)c2cccs2)cc1	n	n	n	x	n	n
SMILES	MRP-1 activ	Phagocyt inh	Mac1 fbg enh	MRP resist rev	SDO1 yeast rescue	Mac1 fbg inh
COc1ccc(Cl)cc1NC(=O)C(C)Sc1nncn1C (configuration not stated)	n	n	n	n	n	n
O=C(CC(C(=O)N1CCc2ccccc21)n1ccnc1)N1CCc2ccccc2C1 (configuration not stated)	n	n	n	n	n	n
Cc1cc(N/N=C/c2ccc(O)cc2O)nc(-c2ccccc2O)n1	n	n	x	x	n	x
CC1=NN(c2ccc(C)cc2C)C(=O)C1C(c1ccccc1O)C1C(=O)N(c2ccc(C)cc2C)N=C1C (configuration not stated)	5.6	n	x	x	n	x
CC1CCC(NC(=O)Cn2c3c(c(-c4ccccc4Cl)cc2=O)CCC3)CC1 (configuration not stated)	8.2	n	n	n	n	n
Cc1ccccc1Nc1cccc2nonc12	n	n	x	x	n	x
Oc1ccc(Cl)cc1-c1cc(C(F)(F)C(F)F)nc(-c2ccccc2)n1	n	n	n	n	n	59.1
Cc1ccc(/C=N/NC(=O)c2cc(C3CC3)nc3ccccc23)o1	n	x	x	x	n	x
COc1ccc(C)cc1NC(=O)C1CCCN(S(=O)(=O)c2cnc[nH]2)C1 (configuration not stated)	n	n	n	n	n	n
O=C1C2CC=CCC2C(=O)N1c1n[nH]c(-c2ccccc2)n1 (configuration not stated)	n	n	n	n	n	n
CC(C)N(N=Nc1ccc([N+](=O)[O-])cc1)C(C)C	4.7	n	x	x	n	x
COc1ccc(-c2cn(-c3ccc(OC)cc3)c3[n+]2-c2ccccc2CC3)cc1	n	n	n	x	n	84
O=C(COc1ccc(Cl)cc1)NCc1nnc(SCC(=O)NCc2ccc3c(c2)OCO3)o1	5.8	n	n	n	n	n
CC1(C)CC(=O)C2=C(C1)N(c1ccc(F)cc1)C(=O)CC2c1ccsc1 (configuration not stated)	n	x	n	n	n	n
Cc1cccc(-n2c(CCCN3C(=O)c4ccccc4C3=O)nc3ccccc3c2=O)n1	n	n	n	n	n	n
COc1ccc(/C=N/Nc2cc(C)nc(-n3nc(C)cc3C)n2)cc1	9.1	n	x	x	n	x
COP(=O)(OC)c1nc(-c2ccccc2)oc1N1CCOCC1	n	n	x	x	n	x
O=C(NC(Nc1ncc(S(=O)(=O)c2ccc([N+](=O)[O-])cc2)s1)(C(F)(F)F)C(F)(F)F)c1ccc(Cl)cc1	n	n	n	x	n	95.9
N#Cc1cccc(N=Cc2c(O)ccc3ccccc23)c1	n	n	x	x	n	x
CCOC(=O)c1ccc(Oc2nc(N(C)C)nc(N(C)C)n2)cc1	n	n	n	n	n	n
CCOC(=O)C(C(=O)Nc1nccs1)C1CCCCC1 (configuration not stated)	4.7	n	n	n	n	n
O=C1NC(=Nc2ccccc2)SC1Cc1cccc(Cl)c1Cl (configuration not stated)	5.7	n	x	x	n	x
O=C(NNC1=C(C(=O)C(F)(F)F)CCC1)c1cccc(Cl)c1	6.5	n	n	n	n	99.3
Cc1nn(C)c(C)c1NC(=O)CSc1nc(C2CC2)nc2c1cnn2-c1ccccc1	n	x	x	78	n	x
CN=c1scc(-c2cccs2)n1/N=C/c1ccc(O)c(O)c1O	n	n	n	x	n	n
SMILES	MRP-1 activ	Phagocyt inh	Mac1 fbg enh	MRP resist rev	SDO1 yeast rescue	Mac1 fbg inh
O=C(O)CCc1ccc(-c2cccs2)n1NC(=O)c1ccc(Cl)cc1	n	79.0	n	n	n	n
Cc1noc(C)c1COc1cccc(C(=O)N2CCN(C/C=C/c3ccccc3)CC2)c1	n	n	n	n	n	n
Cc1ccc(C)c(C(=O)NCc2ccncc2)c1	n	n	n	n	n	n
Clc1ccc(CSc2nc3ccncc3[nH]2)cc1	n	x	n	n	n	88
CCCCNS(=O)(=O)c1ccc2nc(SCC(=O)Nc3cccc(F)c3)[nH]c2c1	n	n	x	x	n	x
CN(CC(=O)O/N=C(\N)c1cccc([N+](=O)[O-])c1)S(=O)(=O)c1ccccc1	n	n	n	n	n	n
Cc1nc(=O)c(-c2ccccc2)c(C)n1-c1ccc(C(=O)O)cc1	9.1	n	n	n	n	n
Cc1ccc(S(=O)(=O)c2c(C)nn(C(C)(C)C)c2OC(=O)c2ccc(Br)o2)cc1	n	n	n	n	n	54.2
Cc1ccc2cc(CN(CC3CCCO3)S(=O)(=O)c3cccc4nsnc34)c(=O)[nH]c2c1 (configuration not stated)	n	n	n	n	n	n

Screens: PubChem, several laboratories
